Only some compounds are listed: those with a hit (about 11% of all), similar ones and a draw of the others.
Pf growth 96h: P. falciparum growth inhibition at 96 hours; P. falciparum luciferase reporter growth, 96 h; Potency, µM (titrated, usually from 28.7 µM), inactives show at the top dose activity change, negative = inhibition, usual class: inhibitors; 320,000 compounds, 6.9% hits; AID 504834
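Parasite growth measured via integrated firefly luciferase reporter in P. falciparum. Infected erythrocytes at 2% hematocrit, 0.05% parasitemia final were treated 96 hours at 37 C under 5% CO2, and luminescence was read.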
HCV inhibitor: blocks hepatitis C virus | Potency, µM (top dose mostly 41.8 µM), for the others: at the top dose activity change, negative = inhibition, usual class: inhibitors | Huh7.5.1 HCVcc-Cre infection, luciferase reporter, 44 h | 340,000 compounds, 3.4% hits
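Whole-lifecycle infectious HCVcc-Cre system; cells 1,000/well, compound then virus (~0.5 moi) added 4 h after plating, 44 h culture. Luciferase read 15 sec following 15 min substrate incubation, room temp.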
Pf growth 48h: P. falciparum growth inhibition at 48 hours (one generation); P. falciparum luciferase growth in erythrocytes, 48 h; Potency, µM (doses to about 28.7 µM), inactives show at the top dose activity change, negative = inhibition, hits mostly inhibitors; 310,000 compounds, 5.9% hits
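Read-out is firefly luciferase luminescence from an integrated reporter in P. falciparum, so falling signal marks reduced parasite growth. Infected erythrocytes were at 2% hematocrit and 0.1% parasitemia (final) in Albumax-supplemented RPMI 1640.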
AmpC no deterg: AmpC beta-lactamase inhibition without detergent; P00811; AmpC nitrocefin hydrolysis, absorbance 480 nm, 0.0001% Triton; Potency, µM (highest dose often 57.1 µM), for the others: at the top dose activity change, negative = inhibition, most hits filed as inhibitors; 330,000 compounds, 0.52% hits; AID 485341;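 note: plate controls were no compound for no effect and no enzyme for full effect; nearly all actives have a fitted effect of over 20% in size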
Target sequence (P00811 whole entry, looked up): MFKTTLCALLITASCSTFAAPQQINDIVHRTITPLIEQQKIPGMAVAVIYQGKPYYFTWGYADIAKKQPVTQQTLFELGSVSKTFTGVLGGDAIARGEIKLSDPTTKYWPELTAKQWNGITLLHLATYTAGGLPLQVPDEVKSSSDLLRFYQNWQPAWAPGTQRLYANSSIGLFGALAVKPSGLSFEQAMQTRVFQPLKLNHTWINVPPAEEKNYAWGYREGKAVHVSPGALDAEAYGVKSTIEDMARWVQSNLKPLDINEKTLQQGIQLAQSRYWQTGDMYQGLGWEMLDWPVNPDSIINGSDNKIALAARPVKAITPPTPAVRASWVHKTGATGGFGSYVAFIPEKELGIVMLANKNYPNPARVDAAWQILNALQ
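AmpC (5.3 nM in the dispensed reagent) in 20 mM phosphate pH 7.0 with 0.01% (detergent screen) or 0.0001% Triton X-100 was preincubated with compounds for 15 min at room temperature. Nitrocefin was then added from an 800 uM solution, and hydrolysis was followed at 480 nm.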
AmpC inh detg: blocks E. coli AmpC beta-lactamase in detergent assay; P00811; AmpC hydrolysis of nitrocefin, absorbance 480 nm, 0.01% Triton; Potency, µM (top dose mostly 114 µM), for inactives: top-dose activity change, negative = inhibition, most hits filed as inhibitors; 370,000 compounds, 0.041% hits;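 note: 0% = no-compound wells and -100% = no-enzyme wells; nearly all actives have a fitted effect of over 25% in size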
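20 mM phosphate pH 7.0 + 0.01% (detergent screen) or 0.0001% Triton X-100; 5.3 nM AmpC reagent; cpd preinc 15 min RT; nitrocefin (800 uM stock) to start; A480 q20 s × 4 min; Activity was normalised to no-enzyme and no-compound control wells.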
AMA1-RON2 inh: disrupts binding of P. falciparum AMA1 to RON2 | AlphaScreen AMA1-biotinylated RON2 peptide binding | Potency, µM (series often up to 58.2 µM), without a hit: top-dose activity change, negative = inhibition, most hits filed as inhibitors | 360,000 compounds, 0.2% hits | AID 720542;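 note: 0% = vehicle wells and -100% = peptide control; nearly all actives have a fitted effect of over 45% in size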
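AMA1 (3D7) with his tag at 25 nM final met compounds first, then biotinylated RON2 peptide at 25 nM; detection used donor plus acceptor beads, 10 µg/mL apiece, read by AlphaScreen after 30 min at room temperature.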
Starred values were filed as active, the others as inactive; [ ] = dose if it differs, or a comment. Calls come from the whole dose curve; as a rule, active = well fitted curve in the direction sought with a large enough effect; inconclusive = small, poorly fitted or top-dose-only effect, or another doubt; inactive = no such curve, though single readings can be large; an effect the other way counts as inactive or inconclusive. Unless noted, % is set by controls: 0 for no effect and ±100 for the full control effect; potency is the fitted concentration of half-maximal effect.

CCOC(=O)Oc1c(OC)cc(C(=O)O[C@@H]2C[C@@H]3CN4CCc5c([nH]c6cc(OC)ccc56)[C@H]4C[C@@H]3[C@H](C(=O)OC)[C@H]2OC)cc1OC was read as Pf growth 96h 2.94µM*, HCV inhibitor 5.62µM*, Pf growth 48h 2.62µM*, AmpC no deterg 148.2%, AmpC inh detg -10.6% and AMA1-RON2 inh -6.0%.
`COc1ccc(NC(=O)Cc2c[nH]c3ccccc23)cc1S(=O)(=O)N1CCOCC1` gave Pf growth 96h -20.4%, HCV inhibitor -12.8%, Pf growth 48h -2.2%, AmpC no deterg -23.1%, AmpC inh detg -2.2% and AMA1-RON2 inh 0.1%.
Screening Cc1ccccc1NC(=O)C(Cc1ccccc1)N1Cc2ccccc2C1=O (configuration not stated) returned AmpC inh detg 22.0%.
Screening COc1ccc(/C=C/C(=O)Nc2ccccc2C(N)=O)cc1S(=O)(=O)N1CCOCC1 returned Pf growth 96h 4.15µM*, HCV inhibitor -0.2%, Pf growth 48h inconclusive, AmpC no deterg -13.7%, AmpC inh detg -8.7% and AMA1-RON2 inh -16.0%.
`Cc1nn(-c2ccccc2)c(C)c1/C=N/NC(=O)c1cc(-c2ccccc2)n[nH]1` gave Pf growth 96h 9.28µM*, HCV inhibitor inconclusive, Pf growth 48h 14.7µM*, AmpC no deterg 66.0%, AmpC inh detg -11.7% and AMA1-RON2 inh 8.1%.
COc1ccc(NC(=O)Cc2c[nH]c3ccccc23)cc1S(=O)(=O)N1CCCCC1 was read as Pf growth 96h inconclusive, HCV inhibitor inconclusive, Pf growth 48h inconclusive, AmpC no deterg 14.1µM*, AmpC inh detg -4.4% and AMA1-RON2 inh -12.4%.
Screening COc1ccc(Cl)cc1NC(=O)CSc1nc(=O)n(Cc2ccco2)c2c1CCC2 returned AmpC inh detg 4.9%.
`O=C(N/N=C/c1ccccn1)c1cc(-c2ccc(Cl)cc2)nc2ccccc12` gave Pf growth 96h 9.28µM*, HCV inhibitor 35.3%, Pf growth 48h 9.28µM*, AmpC no deterg inconclusive, AmpC inh detg inconclusive and AMA1-RON2 inh 46.8%.
`O=C(NC(=S)Nc1ccc(N2CCOCC2)cc1)c1cccs1` gave Pf growth 96h 0.0%, HCV inhibitor -17.9%, Pf growth 48h 45.2%, AmpC no deterg -19.1%, AmpC inh detg -0.9% and AMA1-RON2 inh 35.3%.
CC(C)CCNC(=O)c1onc(CSc2ccc(F)c(F)c2)c1C(=O)NCCC(C)C was read as Pf growth 96h 10.4µM*, HCV inhibitor -4.7%, Pf growth 48h 11.7µM*, AmpC no deterg -19.9%, AmpC inh detg -5.8% and AMA1-RON2 inh 10.8%.
Screening CC(C)(C)C(=O)N1c2ccccc2CCc2ccccc21 returned Pf growth 96h inconclusive, HCV inhibitor -7.7%, Pf growth 48h 2.0%, AmpC no deterg -12.2%, AmpC inh detg inconclusive and AMA1-RON2 inh 1.8%.
`COc1ccc(Cl)cc1N(CC(=O)NCC(C)C)S(=O)(=O)c1ccc(C)c([N+](=O)[O-])c1` gave Pf growth 96h 9.28µM*, HCV inhibitor 0.8%, Pf growth 48h -11.6%, AmpC no deterg -45.3%, AmpC inh detg -23.9% and AMA1-RON2 inh 0.6%.
Screening Cc1cc(SCC(=O)NC2(C#N)CCCCC2)nc2c(C)cccc12 returned Pf growth 96h 5.1%, HCV inhibitor -2.2%[8.37 µM], Pf growth 48h -1.6%, AmpC no deterg 31.6µM*, AmpC inh detg -14.6% and AMA1-RON2 inh 4.5%.
O=S(=O)(c1cccs1)N1CCN(c2ccnc3cc(Cl)ccc23)CC1 was read as Pf growth 96h 6.57µM*, HCV inhibitor inconclusive, Pf growth 48h 9.28µM*, AmpC no deterg 19.5%, AmpC inh detg -5.5% and AMA1-RON2 inh -20.1%.
`COc1ccc(NC(=O)CSc2nc3ccc(OC)cc3[nH]2)cc1` gave Pf growth 96h 34.1%, HCV inhibitor 2.6%, Pf growth 48h 2.5%, AmpC no deterg -34.1%, AmpC inh detg -14.8% and AMA1-RON2 inh -14.3%.
Screening Clc1cccc(-n2cc(-c3ccccc3)c3c(N4CCCCC4)ncnc32)c1 returned AmpC inh detg -0.9%.
`CCCCNC(=O)CSc1nc2cc3c(cc2c(=O)n1CCCC(=O)NCc1ccc2c(c1)OCO2)OCO3` gave AmpC inh detg -6.1%.
Screening CCCC(=O)NCC1(N(C)C)CCCCC1 returned AmpC inh detg 22.7%.
COC(=O)[C@]1(CC(C)C)N[C@H](c2ccc(SC3CCCCC3)c(OC)c2)[C@@H]2C(=O)N(C)C(=O)[C@@H]21 was read as Pf growth 96h 8.28µM*, HCV inhibitor inconclusive, Pf growth 48h inconclusive, AmpC no deterg 249.8%, AmpC inh detg -7.7% and AMA1-RON2 inh -18.2%.
`O=C(Nc1nc(-c2ccc(F)c(F)c2)cs1)c1ccc(OCC2CCCO2)cc1` (configuration not stated) gave Pf growth 96h -23.9%, HCV inhibitor inconclusive, Pf growth 48h -13.3%, AmpC no deterg -21.5%, AmpC inh detg -7.6% and AMA1-RON2 inh -10.9%.
CCCCN(CC)Cc1ccc(CNC(=O)Nc2ccc(OCC)cc2)o1 was read as Pf growth 96h inconclusive, HCV inhibitor 12.6µM*, AmpC no deterg 4.4%, AmpC inh detg -1.3% and AMA1-RON2 inh -1.4%.
For COc1cccc2sc(N3CCN(C(=O)CS(=O)(=O)c4ccc(Cl)cc4)CC3)nc12 the results were AmpC inh detg -7.0%.
`CCCCOc1ccccc1NC(=O)CC1Nc2ccccc2NC1=O` (configuration not stated) gave Pf growth 96h -6.4%, HCV inhibitor -9.9%, Pf growth 48h 1.65µM*, AmpC no deterg -27.7%, AmpC inh detg 2.1% and AMA1-RON2 inh 0.3%.
`CCOc1ccc2c(c1)C(=NNC(=O)c1ccncc1)c1cc(OCC)ccc1-2` gave Pf growth 96h 2.08µM*, HCV inhibitor -3.9%, Pf growth 48h 9.28µM*, AmpC no deterg -15.5%, AmpC inh detg -8.6% and AMA1-RON2 inh 68.9%.
`O=C1N(Cc2cccc(Cl)c2)C[C@@H]2C[C@@H](c3cccn3-c3ccccn3)N3CCC[C@@]123` gave Pf growth 96h inconclusive, HCV inhibitor 6.31µM*, Pf growth 48h 11.7µM*, AmpC no deterg 76.5%, AmpC inh detg 7.6% and AMA1-RON2 inh -13.3%.
COc1cccc(CNC(=O)c2cc(S(=O)(=O)N3CCCCCC3)cn2C)c1 was read as AmpC inh detg -4.6%.
`Cc1cccc(OCCCN2CCCCCC2)c1` gave Pf growth 96h 3.2%, HCV inhibitor 31.6µM*, Pf growth 48h -12.5%, AmpC no deterg -1.5%, AmpC inh detg -1.4% and AMA1-RON2 inh -5.7%.
For NS(=O)(=O)c1cc(-c2nn[nH]n2)c(NCc2cccs2)cc1Cl the results were Pf growth 96h 12µM* and Pf growth 48h -9.6%.

Screening data: PubChem BioAssay, National Center for Advancing Translational Sciences (NCATS)
